# This is part of a sample that, as a whole, favours compounds with a hit. Of some 83,000 tested, about 20% had one in any assay.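 Plates (96-well) were seeded with cells, treated with compound at one concentration, and incubated for 48 hours before percent growth was determined.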 Calls of active or inactive are those of the source.
# Tested on: SW-620 colon
# Test: NCI-60 one-dose screen, 48 h (100 = growth as untreated, 0 = no growth, -100 = all killed)
# Conditions: 10 µM
# Protocol: Growth inhibition of the SW-620 human tumor cell line is measured as a screen for anti-cancer activity. Cells are grown in 96 well plates and exposed to the test compound for 48 hours. Compounds are tested at a single concentration, which is 10^-5 M for most compounds. The reported endpoint is percent growth (GI% or GIPRCNT), where numbers from 0 - 100% represent growth inhibition, and numbers from -100% - 0 represent cell death. For example, a value of 40 represents 60% growth inhibition. A value of 0 means no net growth occurred over the course of the experiment. A value of -40 indicates 40% of cells at the beginning of the experiment died by the end of the experiment. A value of -100 means all cells are dead at the end of the experiment.
# NCI-60 Human Tumor Cell Lines Screen was performed using the standard one-dose NCI protocol, which is described in more detail at https://dtp.cancer.gov/discovery_development/nci-60/default.htm.
# Compounds with GIPRCNT values below 10 were considered active. Activity score was based on GIPRCNT using the following formula: […]
# Score is 0 for GIPRCNT values of 100 or above, 50 for GIPRCNT values of 0, and 100 for GIPRCNT values of -100.
row,Compound,growth
1,O=C(CCl)Nc1ccc2c(c1)C(=O)c1ccc(NC(=O)CCl)cc1C2=O,-61.7% (active)
2,COC(=O)c1cccc(Br)c1,114% (inactive)
3,CCn1c(=O)n(C)c2c(=O)n(C)c(=O)n(C)c21,107% (inactive)
4,CCOC(=O)/C(C#N)=C/c1cccc(C)c1,103% (inactive)
5,OCC(O)C(O)C(O)C(O)/C=N/O (stereo not given),99.6% (inactive)
6,CCOC(=O)C1=C(C)NC(=O)NC1c1cccs1 (stereo not given),105% (inactive)
7,CCc1ccc(/C(C#N)=C/C=C/c2ccccc2)cc1,21% (inactive)
8,COCCOC(=O)c1ccc(C(C)C)cc1,104% (inactive)
9,Cc1ccc(C(=O)c2ccccc2)c(C)c1,98.7% (inactive)
10,CC(C(=O)O)(C1CCCCC1)C1(O)CCCCC1 (stereo not given),105% (inactive)
11,O=[N+]([O-])c1ccc(-c2noc(-c3cccs3)n2)cc1,90.4% (inactive)
12,CC(C)C1CCCCC1O (stereo not given),107% (inactive)
13,C[C@@H](c1ccccc1)[C@@H](C(=O)O)c1ccccc1,103% (inactive)
14,[O-][N+](=Nc1cccc(Cl)c1)c1cccc(Cl)c1,90.4% (inactive)
15,O=c1cc(-c2ccccc2)[nH]c2c1CCCC2,24.2% (inactive)
16,Cc1cc(/C=C/c2ccc3cc(N(C)C)ccc3[n+]2C)c(C)n1-c1ccccc1,7.4% (active)
17,NC(CSC(c1ccccc1)(c1ccccc1)c1ccccc1)C(=O)O (stereo not given),24.8% (inactive)
18,NC(=S)NN=C1CCCC1,72.8% (inactive)
19,O=C(N/N=C/c1ccccc1O)Nc1nn[nH]n1,101% (inactive)
20,N#Cc1ccc(NC(=O)Nc2cccc(C#N)c2)cc1,95.8% (inactive)

row,Compound,growth
1,Cc1ccc(O)c(C(=O)c2ccccc2)c1,100% (inactive)
2,C[C@]12CC[C@@H]3c4ccc(OCC(=O)O)cc4CC[C@H]3[C@@H]1CCC2=O,102% (inactive)
3,CC(=O)OC(C(=O)O)c1ccccc1 (stereo not given),101% (inactive)
4,CC1CCCC(CC(N)=O)CC1 (stereo not given),105% (inactive)
5,O=C(Cc1ccccc1)Cc1ccccc1,101% (inactive)
6,COc1ccc2c(NCCCCCCCCNc3c4ccccc4nc4cc(OC)ccc34)c3ccccc3nc2c1,-100% (active)
7,Nc1ccc(C(=O)c2ccc(N)c(Br)c2)cc1Br,21.2% (inactive)
8,Cc1ccc(S(=O)(=O)O)c(C)c1,98.8% (inactive)
9,O=C(CCl)N1CCN(C/C=C/c2ccccc2)CC1,90.3% (inactive)
10,O=C(O)c1ccccc1NCc1ccco1,102% (inactive)
11,O=C(O)CCCc1ccccc1,111% (inactive)
12,O=C(O)[C@@H]1[C@H]2C[C@H]3c4[nH]c5ccccc5c4CCN3C[C@@H]2CC[C@@H]1O,100% (inactive)
13,CCCNc1ccc(C2=NCCCN2)cc1,102% (inactive)
14,Cc1ccc(C)n1-c1ccsc1C(=O)NNC(=O)CCl,108% (inactive)
15,NC(=O)NC(=O)c1ccc(Cl)cc1,102% (inactive)
16,COC(=O)Nc1nc2ccc(C(=O)c3cccs3)cc2[nH]1,24.8% (inactive)
17,O=c1cc(-c2ccccc2)oc2c1ccc1ccccc12,99.2% (inactive)
18,C/C(=C\c1cc(Cl)ccc1OCC(=O)O)[N+](=O)[O-],114% (inactive)
19,CSC(=N\N=C\c1ccc(N(C)C)cc1)/N=C/N(C)C,83.8% (inactive)
20,Cc1ccc(Cl)cc1NC(=O)N(C)CCO,137% (inactive)

# Source: PubChem BioAssay (NCI)
